# Assay results taken from PubChem BioAssay (Tox21).
# Calls of active or inactive are those of the source. Calls follow the shape of the dose curve; as a rule, active = well fitted curve in the direction sought with a large enough effect in the repeat runs; inconclusive = weak or mixed curves; inactive = flat fitted curve, though single readings scatter.
# Assay: qHTS assay to test for compound auto fluorescence at 535 nm (green) in HepG2 cell free culture (AID 720686)
# Conditions: Cell-free medium, green autofluorescence 485/535 nm; series mostly up to 46 µM; fluorescence, % of fluorescein control: at the top concentration
# From the text: U.S. Tox21 Program National Center for Advancing Translational Sciences [NCATS] NIH Chemical Genomics Center [NCGC] U.S. Environmental Protection Agency [EPA] National Institutes of Environmental Health Sciences [NIEHS] National Toxicology Program [NTP] U.S. Food and Drug Administration [FDA] Tox21 Assay Overview: Compound auto fluorescence often interferes with screening of the compound library against various biological targets and signaling pathways. Some of these compounds may have fluorophoric properties. Such properties may interfere with the assay outputs resulting in false positives and/or negatives. To decrease such complications and ensure the compound activities are relevant in terms of biological response, the Tox21 10K compound library was screened for auto fluorescence. From the fluorophores used as reporter signals in our screening assays, the auto fluorescence equivalencies of compounds against three fluorophores have been evaluated: Triamterene, Fluorescein and Rose Bengal sodium for blue, green and red fluorescence, respectively. The fluorescence intensities were measured using Excitation/Emission wavelengths at 405/460nm, 485/535nm and 540/590nm for blue, green and red labels, respectively. This assay includes the green fluorescence data.
# Tox21 Assay Protocol Summary: 5 uL of culture medium (MEM containing 10% FBS) per well was dispensed into black wall/clear bottom 1536-well plates using a Multidrop Combi Dispenser (ThermoFisher Scientific, Waltham, MA). After 23 nL compound or DMSO vehicle was transferred into assay plate by a pintool work station (Kalypsys, San Diego, CA), fluorescence intensities in the assay plates were measured by an Envision (PerkinElmer, Shelton, CT) plate reader using three labels for measuring blue, green and red fluorescence at […] 460, 535 and 590nm respectively.
# % is scaled to controls: 0 for no effect and ±100 for the full control effect.
SMILES,"fluorescence, % of fluorescein control",outcome
CCCCCCCCCCCCCCCCC,-0.0774% [at 91.3 µM] (inactive),–
CC(C)OC(=O)c1ccccc1,-0.0247% [at 95.7 µM] (inactive),–
CC(C)NCC(O)c1ccc(NS(C)(=O)=O)cc1 (stereo not given),–,inactive
O=C[C@H](O)[C@@H](O)[C@H](O)[C@H](O)CO,–,inactive
Cc1cc2c(cc1S(N)(=O)=O)S(=O)(=O)CCC2,0.082% [at 18.6 µM] (inactive),–
CN1CCN(c2cc3c(cc2F)c(=O)c(C(=O)O)cn3-c2ccc(F)cc2)CC1,1.36% (inactive),–
COCCCOCCCOC,0.0583% [at 91.3 µM] (inactive),–
CC/C=C\CCOC(C)=O,0.178% [at 91.3 µM] (inactive),–
NS(=O)(=O)c1ccccc1Cl,-0.0011% [at 91.3 µM] (inactive),–
CCCc1cc(C(N)=S)ccn1,0.0307% (inactive),–
CCCCOCCOCCOCCCC,0.0162% [at 91.3 µM] (inactive),–
COc1ccc2c(c1)c(CC(=O)OCC(=O)O)c(C)n2C(=O)c1ccc(Cl)cc1,-0.0149% (inactive),–
C=C(C)CS(=O)(=O)O,0.0085% [at 91.3 µM] (inactive),–
O=C(O)c1ccccc1OP(=O)(O)O,-0.001% (inactive),–
CCCCNC(=O)NCCCC,0.0048% [at 91.3 µM] (inactive),–
CN1CCCC1,-0.0409% [at 91.3 µM] (inactive),–
CC(=O)N(CC(O)CO)c1c(I)c(C(=O)NCCO)c(I)c(C(=O)NCC(O)CO)c1I (stereo not given),-0.0101% (inactive),–
OCCOc1ccc(OCCO)cc1,-0.0209% [at 95.7 µM] (inactive),–
CC[N+](C)(C)c1cccc(O)c1,-0.0844% [at 18.6 µM] (inactive),–
COC(=O)[C@@H](N)Cc1ccc(O)c(O)c1,-0.0249% (inactive),–

SMILES,"fluorescence, % of fluorescein control",outcome
Nc1c[n+](N2CCOCC2)no1,0.0031% (inactive),–
O=C1CCCN1C1CCCCC1,-0.0165% [at 91.3 µM] (inactive),–
CCOc1ccc(C(=O)OCCN(CC)CC)cc1,-0.0018% (inactive),–
CC(=O)Nc1c(I)cc(I)c(C(=O)O)c1I,-0.157% (inactive),–
CCOC(=O)[C@H](CCc1ccccc1)N[C@@H](C)C(=O)N1[C@H](C(=O)O)C[C@@H]2CCC[C@@H]21,-0.0077% (inactive),–
c1ccc([C@H]2CN3CCSC3=N2)cc1,-0.0078% (inactive),–
NS(=O)(=O)c1cc(C(=O)O)cc(N2CCCC2)c1Oc1ccccc1,-0.0048% [at 18.6 µM] (inactive),–
N=C(N)c1ccc(OCCCOc2ccc(C(=N)N)cc2)cc1,-0.0195% (inactive),–
C=C1CC[C@H]2C[C@@H]1C2(C)C,0.0825% [at 91.3 µM] (inactive),–
CN(C(=O)c1c(O)c2ccccc2n(C)c1=O)c1ccccc1,0.0052% (inactive),–
CCOC(=O)c1cccc(N)c1,-0.0033% (inactive),–
CO[Si](CCCOCC1CO1)(OC)OC (stereo not given),–,inactive
CS(=O)(=O)O,-0.0875% [at 91.3 µM] (inactive),–
OC1CCCCC1c1ccccc1 (stereo not given),0.07% [at 91.3 µM] (inactive),–
O=C1CCCC(=O)C1,-0.0349% [at 91.3 µM] (inactive),–
NC(CSCC(=O)O)C(=O)O (stereo not given),-0.0059% (inactive),–
CC/C=C\CC/C=C/C(OCC)OCC,-0.0879% [at 91.3 µM] (inactive),–
NC(=O)c1ccc(N)cc1,0.111% [at 91.3 µM] (inactive),–
CC(C[N+](C)(C)C)OC(N)=O (stereo not given),-0.0291% (inactive),–
C[N+](C)(C)CCCCCC[N+](C)(C)C,0.0195% (inactive),–
